The whole screen tested about 5,500 compounds, of which about 2,000 (36%) were called active. Not shown: some 18% with an inconclusive outcome. No stated cut-off is given here; in the data, active means normalized growth mostly below about 0.91 (no sharp cut-off); inconclusive means no clear call, values can overlap the other calls; inactive means mostly above about 0.92. The list shows a part of the results.
Test: chemical genetic growth profiling, strain panel (AID 1159580);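 further: tested at 20 µM; growth read once vehicle control cultures reached saturation at 30 °C; 1 = growth at the plate median or of vehicle wells; lower values mean less growth of the strain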
Details: growth OD

Measured: normalized growth

CN(C)C(=S)SSC(=S)N(C)C
active: S. cerevisiae deletion strains, locus YJR075W, strain HOC1, hits give low values 0.0622 | S. cerevisiae deletion strains, locus YKL009W, strain mrt4, hits give low values 0.657 | S. cerevisiae deletion strains, locus YKL068W, hits give low values 0.055 | S. cerevisiae deletion strains, locus YKL085W, strain MDH1 (second series), hits give low values 0.0509 | S. cerevisiae deletion strains, locus YKL085W, strain MDH1, hits give low values 0.0509 | S. cerevisiae deletion strains, locus YKL160W, strain elf1, hits give low values 0.0619 | S. cerevisiae deletion strains, locus YKL190W, strain CNB1, hits give low values 0.0467 | S. cerevisiae deletion strains, locus YKR001C, strain vps1, hits give low values 0.061 | S. cerevisiae deletion strains, locus YKR026C, strain gcn3, hits give low values 0.0601 | S. cerevisiae deletion strains, locus YKR091W, strain srl3, hits give low values 0.058 | S. cerevisiae deletion strains, locus YLL001W, strain dnm1, hits give low values 0.0595 | S. cerevisiae deletion strains, locus YLL026W, hits give low values 0.0612 | S. cerevisiae deletion strains, locus YLL041C, strain sdh2, hits give low values 0.0559 | S. cerevisiae deletion strains, locus YLR027C, strain aat2, hits give low values 0.0546 | S. cerevisiae deletion strains, locus YLR039C, strain RIC1, hits give low values 0.0839 | S. cerevisiae deletion strains, locus YLR058C, strain SHM2, hits give low values 0.048 | S. cerevisiae deletion strains, locus YLR102C, strain apc9, hits give low values 0.0608 | S. cerevisiae deletion strains, locus YLR113W, strain HOG1, hits give low values 0.126 | S. cerevisiae deletion strains, locus YLR221C, strain rsa3, hits give low values 0.0608 | S. cerevisiae deletion strains, locus YLR258W, strain gsy2, hits give low values 0.0595 | S. cerevisiae deletion strains, locus YLR262C, strain YPT6 (second series), hits give low values 0.0761 | S. cerevisiae deletion strains, locus YLR262C, strain YPT6, hits give low values 0.0956 | S. cerevisiae deletion strains, locus YLR268W, strain sec22, hits give low values 0.0648 | S. cerevisiae deletion strains, locus YLR320W, strain mms22, hits give low values 0.0851 | S. cerevisiae deletion strains, locus YLR330W, strain CHS5, hits give low values 0.0523 | S. cerevisiae deletion strains, locus YLR342W, strain FKS1 (second series), hits give low values 0.0636 | S. cerevisiae deletion strains, locus YLR342W, strain FKS1, hits give low values 0.0632 | S. cerevisiae deletion strains, locus YLR357W, strain rsc2, hits give low values 0.117 | S. cerevisiae deletion strains, locus YLR370C, strain arc18, hits give low values 0.0609 | S. cerevisiae deletion strains, locus YLR371W, strain rom2, hits give low values 0.0607 | S. cerevisiae deletion strains, locus YLR384C, strain iki3, hits give low values 0.0593 | S. cerevisiae deletion strains, locus YLR418C, strain cdc73, hits give low values 0.0915 | S. cerevisiae deletion strains, locus YML016C, strain PPZ1, hits give low values 0.0487 | S. cerevisiae deletion strains, locus YML032C, strain rad52, hits give low values 0.0671 | S. cerevisiae deletion strains, locus YML120C, strain ndi1, hits give low values 0.0572 | S. cerevisiae deletion strains, locus YML124C, strain tub3, hits give low values 0.0583 | S. cerevisiae deletion strains, locus YMR058W, strain fet3, hits give low values 0.0575 | S. cerevisiae deletion strains, locus YMR078C, strain ctf18, hits give low values 0.0701 | S. cerevisiae deletion strains, locus YMR125W, strain sto1, hits give low values 0.0716 | S. cerevisiae deletion strains, locus YMR129W, hits give low values 0.0557 | S. cerevisiae deletion strains, locus YMR205C, strain PFK2, hits give low values 0.0852 | S. cerevisiae deletion strains, locus YMR223W, strain ubp8, hits give low values 0.062 | S. cerevisiae deletion strains, locus YMR231W, strain pep5, hits give low values 0.0656 | S. cerevisiae deletion strains, locus YMR263W, strain SAP30, hits give low values 0.0571 | S. cerevisiae deletion strains, locus YMR307W, strain GAS1, hits give low values 0.108 | S. cerevisiae deletion strains, locus YNL067W, strain RPL9B, hits give low values 0.0475 | S. cerevisiae deletion strains, locus YNL071W, strain lat1, hits give low values 0.0591 | S. cerevisiae deletion strains, locus YNL128W, strain TEP1, hits give low values 0.0618 | S. cerevisiae deletion strains, locus YNL153C, strain GIM3, hits give low values 0.0449 | S. cerevisiae deletion strains, locus YNL183C, strain NPR1, hits give low values -0.000652 | S. cerevisiae deletion strains, locus YNL209W, strain ssb2, hits give low values 0.0584 | S. cerevisiae deletion strains, locus YNL233W, strain BNI4, hits give low values 0.0527 | S. cerevisiae deletion strains, locus YNL248C, strain rpa49, hits give low values 0.0732 | S. cerevisiae deletion strains, locus YNL250W, strain rad50, hits give low values 0.0632 | S. cerevisiae deletion strains, locus YNL271C, strain bni1, hits give low values 0.0624 | S. cerevisiae deletion strains, locus YNL298W, strain CLA4, hits give low values 0.0589 | S. cerevisiae deletion strains, locus YNL307C, strain MCK1, hits give low values 0.0687 | S. cerevisiae deletion strains, locus YNL322C, strain KRE1 (second series), hits give low values 0.0642 | S. cerevisiae deletion strains, locus YNL322C, strain KRE1, hits give low values 0.0479 | S. cerevisiae deletion strains, locus YNR049C, strain mso1, hits give low values 0.0549 | S. cerevisiae deletion strains, locus YNR052C, strain pop2, hits give low values 0.0601 | S. cerevisiae deletion strains, locus YOL006C, strain TOP1, hits give low values 0.0896 | S. cerevisiae deletion strains, locus YOL012C, strain htz1 0.179 | S. cerevisiae deletion strains, locus YOL147C, strain pex11, hits give low values 0.0594 | S. cerevisiae deletion strains, locus YOR001W, strain rrp6, hits give low values 0.0656 | S. cerevisiae deletion strains, locus YOR061W, strain CKA2, hits give low values 0.0451 | S. cerevisiae deletion strains, locus YOR069W, strain VPS5, hits give low values 0.0465 | S. cerevisiae deletion strains, locus YOR070C, strain gyp1, hits give low values 0.0589 | S. cerevisiae deletion strains, locus YOR080W, strain dia2, hits give low values 0.067 | S. cerevisiae deletion strains, locus YOR083W, strain WHI5, hits give low values 0.0647 | S. cerevisiae deletion strains, locus YOR106W, strain vam3, hits give low values 0.061 | S. cerevisiae deletion strains, locus YOR136W, strain idh2, hits give low values 0.0736 | S. cerevisiae deletion strains, locus YOR144C, strain elg1, hits give low values 0.0615 | S. cerevisiae deletion strains, locus YOR184W, strain ser1, hits give low values 0.0681 | S. cerevisiae deletion strains, locus YOR231W, strain MKK1, hits give low values 0.103 | S. cerevisiae deletion strains, locus YOR265W, strain rbl2, hits give low values 0.0567 | S. cerevisiae deletion strains, locus YOR270C, strain vph1, hits give low values 0.0916 | S. cerevisiae deletion strains, locus YOR290C, strain snf2, hits give low values 0.0706 | S. cerevisiae deletion strains, locus YOR316C, strain cot1, hits give low values 0.0552 | S. cerevisiae deletion strains, locus YPL051W, strain arl3, hits give low values 0.0635 | S. cerevisiae deletion strains, locus YPL055C, strain LGE1, hits give low values 0.0716 | S. cerevisiae deletion strains, locus YPL078C, strain atp4, hits give low values 0.0627 | S. cerevisiae deletion strains, locus YPL106C, strain sse1, hits give low values 0.1 | S. cerevisiae deletion strains, locus YPL240C, strain hsp82, hits give low values 0.0673 | S. cerevisiae deletion strains, locus YPL241C, strain CIN2, hits give low values 0.0518 | S. cerevisiae deletion strains, locus YPL256C, strain CLN2, hits give low values 0.125 | S. cerevisiae deletion strains, locus YPR119W, strain clb2, hits give low values 0.0622 | S. cerevisiae deletion strains, locus YPR141C, strain kar3, hits give low values 0.0653 | S. cerevisiae deletion strains, locus YPR163C, strain tif3, hits give low values 0.0696 | S. cerevisiae deletion strains, locus YPR167C, strain met16, hits give low values 0.0614 | S. cerevisiae deletion strains, strain wtn01, hits give low values 0.0602 | S. cerevisiae strains, strain wild type, hits give low values 0.0482

Source: PubChem BioAssay AID1159580 (chemical genetic matrix, 2015)
